This is part of a sample that, as a whole, favours compounds with a hit. Of some 79,000 tested, about 15% had one in any assay. A number with no mark means an inactive call. The source made the active and inactive calls. Rule as the data show it: active = growth inhibition above about 70%; inactive = the rest.
Assay: NCI Yeast Anticancer Drug Screen. Data for the rad50 strain (AID 155);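 also: 0% = growth of vehicle-only cultures of the same strain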
Settings: S. cerevisiae rad50 strain growth inhibition, stronger effect = higher value; at 50.0 µM unless noted
Outline: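 Relative growth inhibition (compound vs vehicle) was measured in yeast with a defined repair-gene alteration.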

First: COc1ccc2c(c1)c(COC(C)=O)c(C)c[n+]2[O-]
Second: CCN(CC(COc1ccc2c(c1)[n+]([O-])nc(N)[n+]2[O-])OC(C)=O)C(C)=O (centres undefined)
The growth inhibition of the first is lower: 25.1% for the first, 42.9% for the second.

First: C=C(C)C1CCC2(C)CCC(=O)C(C)=C2C1 (centres undefined)
Second: CC(=O)OC1CCC2(C)C(CCC3C2C(=O)C(OC(C)=O)C2(C)C3CC3OC4(CCC(C)CO4)C(C)C32)C1 (centres undefined)
The growth inhibition of the first is higher: 3.15% for the first, -10.5% for the second.

Compared with `CCOC(=O)C(CC/C=C\c1ccccc1)N1CCC[C@H]1C(=O)OC` (some centres undefined), `CCOC(=O)C(=CNc1ccc(OC)cc1[N+](=O)[O-])C(=O)OCC` is higher in growth inhibition: -7.9% for the first, 11.7% for the second.

First: Cc1[nH]c2c(ccc3c2ccc2c(=O)c(C)c(C)[nH]c23)c(=O)c1C
Second: O=c1oc2ccccc2c(O)c1Cc1ccccc1Cc1c(O)c2ccccc2oc1=O
The growth inhibition of the first is lower: -2.05% for the first, 4.4% for the second.

Going from `O/C(=C/c1ncnc2ccccc12)c1cccc(Cl)c1` to `O=C(Cc1ccccc1)c1ccccc1C(=O)NCc1ccncc1`, the growth inhibition falls from 12.5% to 1.7%.

Compared with `O=[N+]([O-])c1ccc[nH]1`, `CN(/N=C/c1cccs1)c1ccc(Cl)cc1[N+](=O)[O-]` is lower in growth inhibition: -6.15% for the first, -29.4% for the second.

Compared with `Oc1cc2c(cc1C(Nc1ncccn1)c1ccc3c(c1)OCO3)OCO2` (centres undefined), `Cc1ccc(Nc2cc(C(=O)O)c(Nc3ccc(C)cc3)cc2C(=O)O)cc1` is higher in growth inhibition: -0.4% for the first, 0.7% for the second.

Going from `CC(=O)OCC(O)CS(=O)c1ccc(C)cc1` (centres undefined) to `CCOC(=O)c1ccc(O)c(NC(C)=O)c1`, the growth inhibition falls from -6.25% to -11.7%.

Going from `CCN(CC)C(=O)Oc1cccc(NC(=O)OC)c1` to `C=C(COc1ccc(OC)cc1)C(C)(C)C`, the growth inhibition rises from 16% to 18.9%.

Compared with `Clc1nn2cnnc2c2ncccc12`, `Cn1c(-c2csc(-c3ccc(Cl)cc3)n2)n[nH]c1=S` is higher in growth inhibition: 2.8% for the first, 5.65% for the second.

Compared with `CC[N+](CC)(CC)CCOc1nc(OCC[N+](CC)(CC)CC)nc(OCC[N+](CC)(CC)CC)n1`, `COc1cc(C(=O)N(C)C)cc(OC)c1OC` is lower in growth inhibition: 11.8% for the first, -1.25% for the second.

Compared with `CC1Nc2ccccc2C1C` (centres undefined), `O=C1OCc2ccccc21` is higher in growth inhibition: -35.2% for the first, 3.2% for the second.

Going from `CCOc1ccc2c(c1)S(=O)(=O)OC2=O` to `COCc1ccc2c(c1)C(O)NC(=O)O2` (centres undefined), the growth inhibition rises from -11.1% to 4.75%.

First: COc1cc2c(cc1OC)C1C(C)c3ccc(OC)c(OC)c3CN1CC2 (centres undefined)
Second: COc1cc(N=Nc2c(N)nc(N)[nH]c2=O)c(OC)cc1Cl
The growth inhibition of the first is higher: 0.65% for the first, -8.45% for the second.

Compared with `Cc1ccc(S(=O)(=O)N2CCC(CCl)N(S(=O)(=O)c3ccc(C)cc3)CC2CCl)cc1` (centres undefined), `Cc1ccc(N(C)S(=O)(=O)c2ccccc2)cc1` is lower in growth inhibition: 18.1% for the first, 11.4% for the second.

First: CCCCCC1CC(C(C)=O)CN1c1ccc(F)cc1 (centres undefined)
Second: CN(C)c1cccc2c(S(=O)(=O)NCCCNCCN)cccc12
The growth inhibition of the first is lower: -0.95% for the first, 7.6% for the second.

Compared with `Cc1nc(N(C)C)oc(=O)c1CCc1ccccc1`, `CCc1ccccc1NC(=O)C(=O)CC(=O)c1sc(Nc2ccccc2Cl)nc1C` is higher in growth inhibition: -5.8% for the first, 6.25% for the second.

Compared with `CC(C)(CO)CNC(=O)C(C)(C)CO`, `CCC(C)(C)NC(N)=O` is higher in growth inhibition: 7.8% for the first, 13.1% for the second.

For `CCCn1c(C)nc2c([N+](=O)[O-])cc(C)cc21`, the growth inhibition was -4.2%.

In the case of `CCCCCOC(=O)C#CC(=O)OCCCCC`, the growth inhibition is reported as 99.8% (active).
With `CC1(C)CC[C@]2(C(=O)O)CC[C@]3(C)C(=CC[C@@H]4[C@@]5(C)CC[C@H](OC6OC(CO)C(O)C(O)C6O)C(C)(C)[C@@H]5CC[C@]43C)[C@@H]2C1` (some centres undefined) the growth inhibition was 76.2% (active).

Reference: PubChem BioAssay (NCI)
